HT1080 IDH1KD tx – toxicity to HT-1080 IDH1 knockdown cells (counter line); Potency, µM (doses to about 46.1 µM), actives largely listed as cytotoxic; HT-1080 IDH1 knockdown viability, ATP luminescence, 48 h; 360,000 tested, 2% active; AID 686971
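% activity derives from luminescence (CellTiter-Glo), normalised to DMSO and no-cell wells. HT-1080-IDH1KD cells, 750/well, had 48 h compound exposure at 37 °C.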
TDP1 cell noCPT – qHTS for Inhibitors of human tyrosyl-DNA phosphodiesterase 1 (TDP1): qHTS in cells in absence of CPT; DT40 Tdp1-/- hTDP1 cells, no CPT, ATP luminescence, 48 h; Potency, µM (highest dose often 46.2 µM), hits mostly inhibitors; 420,000 tested, 15% active; AID 686978, 2013; further: nearly all actives have a fitted effect of over 55% in size
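Chicken DT40 Tdp1-/- cells complemented with human TDP1, screened without camptothecin (DMSO vehicle only), 400 cells/well. Compounds pin-transferred, cells incubated at 37 °C for at least 48 hr. Growth read as ATP-dependent luminescence (CellTiter-Glo, 30 min at RT).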
HT1080NT lethal – kills 2HG-producing HT-1080-NT fibrosarcoma cells; 360,000 tested, 1.6% active; HT-1080-NT fibrosarcoma viability, CellTiter-Glo ATP luminescence, 48 h; AID 686970; Potency, µM (titrated, usually from 46.1 µM), hits mostly cytotoxic;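 further: NT is the 2HG producing partner of a matched IDH1 knockdown line; nearly all actives have a fitted effect of over 55% in size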
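Compounds were tested in concentration-response format on HT-1080-NT cells for 48 hours at 37 degrees C. Cell viability came from CellTiter-Glo luminescence; curves were classified by r2, response magnitude and activity.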
IL-1B inflam inh – inflammasome signaling inhibition, IL-1 beta readout | activity change, % at 57.5 µM | AID 743279 | 360,000 tested, 4.7% active | THP-1 LPS/ATP IL-1B secretion, AlphaLISA, 16 h; active compounds read low; in the data active means activity change below about -50%; inconclusive means mostly about -30% to -49%
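THP-1 cells pretreated 1 hr with compounds (up to 57.5 uM final), then stimulated with LPS (250 ng/mL final) plus ATP (1.25 mM final); secreted IL-1B measured by AlphaLISA after 16 hr, decreased signal indicating inhibition.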
DT40 TDP1 CPT – growth inhibition of DT40 Tdp1-/-;hTDP1 cells with camptothecin (screen for TDP1 inhibitors); chicken DT40 Tdp1-/-;hTDP1 cells + 20 nM CPT, ATP luminescence, 48 h; Potency, µM (titrated, usually from 46.2 µM), usual class: inhibitors; 420,000 tested, 12% active; further: nearly all actives have a fitted effect of over 55% in size
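Cell growth measured by CellTiter-Glo luminescence after a minimum 48 h, 37 C compound exposure with 20 nM CPT in Tdp1-knockout DT40 cells stably expressing hTDP1, seeded 400/well; qHTS titration format.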
Large screens that a line does not name were inactive. Only some compounds are listed: those with a hit (about 19% of all), similar ones and a draw of the others. Unless noted, the call rests on the fitted dose curve; in most records, active means well fitted curve in the direction sought with a large enough effect; inconclusive means small, poorly fitted or top-dose-only effect, or another doubt; inactive means no such curve, though single readings can be large; an effect the other way counts as inactive or inconclusive.

COc1ccc(N=Cc2cc(Cc3ccccc3Cl)cc([N+](=O)[O-])c2O)cc1OC	TDP1 cell noCPT 26µM, DT40 TDP1 CPT inconclusive
Cc1[nH]c2ccc(C(=O)N3CCC(C(N)=O)CC3)cc2c1C	none
COc1ccc(NC(=O)Cn2cc(C(=O)c3ccco3)c3ccccc32)cc1	TDP1 cell noCPT inconclusive, DT40 TDP1 CPT inconclusive
COc1cc(-c2nnc(SCC(=O)N(C)C3CCCCC3)o2)cc(OC)c1OC	TDP1 cell noCPT 5.8µM, DT40 TDP1 CPT 12µM (no result: HT1080 IDH1KD tx, HT1080NT lethal, IL-1B inflam inh)
COC(=O)c1ccccc1S(=O)c1snnc1C (stereo unspecified)	none
Cc1[nH]c2ccccc2c(=O)c1C(=O)/C=C/c1ccccc1	HT1080 IDH1KD tx inconclusive, TDP1 cell noCPT 2.31µM, IL-1B inflam inh -101.4, DT40 TDP1 CPT 5.17µM
Cc1ccc(C2(c3ccccc3)NC(=O)N(CC(=O)N3CC(=O)Nc4ccccc43)C2=O)cc1C (stereo unspecified)	TDP1 cell noCPT 23µM, DT40 TDP1 CPT inconclusive
COc1ccccc1OCC(=O)NCc1n[nH]c(=O)c2ccccc12	TDP1 cell noCPT inconclusive, DT40 TDP1 CPT inconclusive
OCCN1CCN(CC(O)COc2ccc(C34CC5CC(CC(C5)C3)C4)cc2)CC1 (stereo unspecified)	HT1080 IDH1KD tx 23.1µM, TDP1 cell noCPT 5.17µM, HT1080NT lethal 18.4µM, IL-1B inflam inh -97.3, DT40 TDP1 CPT 5.17µM
COCc1cc(C)nc2sc(C(=O)Nc3ccc(OC(F)(F)F)cc3)c(N)c12	none (no result: HT1080 IDH1KD tx, HT1080NT lethal, IL-1B inflam inh)
CC1CCN(S(=O)(=O)c2ccc(C(=O)OC(C)C(=O)NC3CCCCC3C)cc2)CC1 (stereo unspecified)	TDP1 cell noCPT inconclusive
COc1ccccc1NC(=O)N1CCN(C(=O)c2ccco2)CC1	none
CC1=CCC(C(C)(C)O)CC1 (stereo unspecified)	none (no result: HT1080 IDH1KD tx, HT1080NT lethal, IL-1B inflam inh)
Oc1ccccc1/C=N/NC(=S)NC1CC2C=CC1C2 (stereo unspecified)	HT1080 IDH1KD tx inconclusive, TDP1 cell noCPT 1.6µM, HT1080NT lethal inconclusive, IL-1B inflam inh -100, DT40 TDP1 CPT 1.8µM
Cc1cccc(NC(=O)Cn2c(=O)n(Cc3ccc4c(c3)OCO4)c(=O)c3oc4ccccc4c32)c1C	TDP1 cell noCPT 7.31µM, DT40 TDP1 CPT 7.31µM (no result: HT1080 IDH1KD tx, HT1080NT lethal, IL-1B inflam inh)
CC1(C(=O)NS(=O)(=O)C2CC2)CCCN(C(=O)c2ccc(F)c(Cl)c2)C1 (stereo unspecified)	TDP1 cell noCPT 5.17µM, HT1080NT lethal inconclusive, DT40 TDP1 CPT 5.8µM
CCCCOc1ccc(N2C(N)=NC(N)=NC23CCCCC3)cc1	TDP1 cell noCPT 6.5µM, DT40 TDP1 CPT 9.2µM
Cc1ccc(C)c(-n2nnnc2SCC(=O)NCC2CCCO2)c1 (stereo unspecified)	none
COc1ccc2[nH]cc(CCNC(=O)c3ccccc3Cl)c2c1	none
CCC(CC)=C(C#N)C(=O)NC1CCCCC1	DT40 TDP1 CPT inconclusive
CCOC(=O)c1ccc(NS(=O)(=O)c2cc3c4c(c2)CCN4C(=O)CC3)cc1	TDP1 cell noCPT inconclusive, DT40 TDP1 CPT inconclusive
Cc1ccc(NC(=O)Cn2cc(C(=O)c3ccco3)c3ccccc32)cc1	TDP1 cell noCPT 14.6µM, DT40 TDP1 CPT inconclusive (no result: HT1080 IDH1KD tx, HT1080NT lethal, IL-1B inflam inh)
Cc1ccccc1NC(=O)c1cc2c(C)nc3ccccc3c2o1	TDP1 cell noCPT 23µM, DT40 TDP1 CPT inconclusive
COc1ccc2sc3c(=O)[nH]c4ccccc4c3c2c1	TDP1 cell noCPT 1.6µM, DT40 TDP1 CPT 5.8µM
CCOC(=O)C(=O)c1csc(NC(=O)COc2ccc(N(C)S(=O)(=O)c3ccc(F)cc3)cc2)n1	none
CCOc1ccccc1CNC(=O)C1=C(C)C(=O)OC12CCN(C(C)=O)CC2	none (no result: HT1080 IDH1KD tx, HT1080NT lethal, IL-1B inflam inh)
O=C(/C=C/c1ccccc1)c1c[nH]c2ccccc12	IL-1B inflam inh inconclusive
Cc1cccc2cc(CN(CCCO)C(=O)Nc3ccc(Cl)cc3)c(=O)[nH]c12	HT1080 IDH1KD tx inconclusive, TDP1 cell noCPT 21µM, HT1080NT lethal inconclusive, IL-1B inflam inh inconclusive, DT40 TDP1 CPT inconclusive
Cc1ccc(Cl)cc1NC(=O)CSc1ccc(C(=O)O)cn1	none (no result: HT1080 IDH1KD tx, HT1080NT lethal, IL-1B inflam inh)

Screening data: PubChem BioAssay, National Center for Advancing Translational Sciences (NCATS)
